Data reported in ChEMBL document CHEMBL1961873, “Compounds: GSK PKIS; Assays: Nanosyn kinase panel” (2012).

Key:
[1] = molecular target: Casein kinase I isoform gamma-2 (Homo sapiens) (UniProt P78368); details: at 1 µM
[2] = molecular target: Casein kinase I isoform gamma-3 (Homo sapiens) (UniProt Q9Y6M4); details: at 0.1 µM
[3] = molecular target: Casein kinase I isoform gamma-3 (Homo sapiens) (UniProt Q9Y6M4); details: at 1 µM
[4] = molecular target: Cyclin-dependent kinase 1 (Homo sapiens) (UniProt P06493); details: at 0.1 µM
[5] = molecular target: Cyclin-dependent kinase 1 (Homo sapiens) (UniProt P06493); details: at 1 µM
[6] = molecular target: Cyclin-dependent kinase 2 (Homo sapiens) (UniProt P24941); details: at 0.1 µM
[7] = molecular target: Cyclin-dependent kinase 2 (Homo sapiens) (UniProt P24941); details: at 1 µM
[8] = molecular target: Cyclin-dependent kinase 2 (Homo sapiens) (UniProt P24941); details: at 0.1 µM; remark: listed apart in the source
[9] = molecular target: Cyclin-dependent kinase 2 (Homo sapiens) (UniProt P24941); details: at 1 µM; remark: listed apart in the source
[10] = molecular target: T1, CDK3/Cyclin E (Homo sapiens) (UniProt P24864+Q00526); details: at 0.1 µM
[11] = molecular target: T1, CDK3/Cyclin E (Homo sapiens); details: at 1 µM
[12] = molecular target: Cyclin-dependent kinase 4 (Homo sapiens) (UniProt P11802); details: at 0.1 µM
[13] = molecular target: Cyclin-dependent kinase 4 (Homo sapiens) (UniProt P11802); details: at 1 µM
[14] = molecular target: Cyclin-dependent kinase 5 (Homo sapiens) (UniProt Q00535); details: at 0.1 µM
[15] = molecular target: Cyclin-dependent kinase 5 (Homo sapiens) (UniProt Q00535); details: at 1 µM
[16] = molecular target: Cyclin-dependent kinase 6 (Homo sapiens) (UniProt Q00534); details: at 0.1 µM
[17] = molecular target: Cyclin-dependent kinase 6 (Homo sapiens) (UniProt Q00534); details: at 1 µM
[18] = molecular target: Dual specificity protein kinase CLK2 (Homo sapiens) (UniProt P49760); details: at 0.1 µM
[19] = molecular target: Dual specificity protein kinase CLK2 (Homo sapiens) (UniProt P49760); details: at 1 µM
[20] = molecular target: Dual specificity protein kinase CLK3 (Homo sapiens) (UniProt P49761); details: at 0.1 µM
Dual specificity protein kinase CLK3 (Homo sapiens), sequence (P49761 whole entry, looked up): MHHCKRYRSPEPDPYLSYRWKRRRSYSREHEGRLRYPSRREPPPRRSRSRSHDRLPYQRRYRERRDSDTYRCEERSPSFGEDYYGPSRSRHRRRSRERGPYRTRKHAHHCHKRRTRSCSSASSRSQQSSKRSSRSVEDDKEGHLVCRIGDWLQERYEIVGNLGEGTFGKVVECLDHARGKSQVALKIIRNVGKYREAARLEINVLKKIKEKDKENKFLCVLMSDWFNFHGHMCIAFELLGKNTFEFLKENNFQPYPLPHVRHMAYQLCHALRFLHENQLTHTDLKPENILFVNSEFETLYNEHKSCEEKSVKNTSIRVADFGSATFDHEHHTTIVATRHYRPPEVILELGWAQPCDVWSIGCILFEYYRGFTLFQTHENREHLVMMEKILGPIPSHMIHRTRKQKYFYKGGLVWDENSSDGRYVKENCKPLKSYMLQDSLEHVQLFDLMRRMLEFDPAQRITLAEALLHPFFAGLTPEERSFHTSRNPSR

T1 sequence (P24864 whole entry, looked up): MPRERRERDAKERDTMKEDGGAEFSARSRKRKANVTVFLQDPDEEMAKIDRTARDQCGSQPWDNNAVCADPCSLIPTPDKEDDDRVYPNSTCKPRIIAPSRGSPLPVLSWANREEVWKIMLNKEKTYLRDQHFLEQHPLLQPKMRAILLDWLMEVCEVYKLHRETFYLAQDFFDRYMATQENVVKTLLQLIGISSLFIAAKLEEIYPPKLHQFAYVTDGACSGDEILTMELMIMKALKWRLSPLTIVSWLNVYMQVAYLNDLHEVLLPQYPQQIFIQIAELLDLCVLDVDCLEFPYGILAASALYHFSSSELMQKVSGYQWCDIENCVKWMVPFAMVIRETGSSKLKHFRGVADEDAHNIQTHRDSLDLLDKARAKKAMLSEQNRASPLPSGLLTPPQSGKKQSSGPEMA
T1 sequence (Q00526 whole entry, looked up): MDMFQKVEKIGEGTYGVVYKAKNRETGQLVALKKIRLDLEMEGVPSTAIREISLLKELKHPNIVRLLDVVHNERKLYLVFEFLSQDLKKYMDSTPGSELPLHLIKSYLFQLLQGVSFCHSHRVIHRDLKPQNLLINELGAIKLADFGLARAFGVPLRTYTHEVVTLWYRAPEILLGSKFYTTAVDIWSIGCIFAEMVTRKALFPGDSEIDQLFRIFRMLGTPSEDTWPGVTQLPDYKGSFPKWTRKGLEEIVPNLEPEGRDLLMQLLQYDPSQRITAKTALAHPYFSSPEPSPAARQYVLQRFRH
Cyclin-dependent kinase 5 (Homo sapiens), sequence (Q00535 whole entry, looked up): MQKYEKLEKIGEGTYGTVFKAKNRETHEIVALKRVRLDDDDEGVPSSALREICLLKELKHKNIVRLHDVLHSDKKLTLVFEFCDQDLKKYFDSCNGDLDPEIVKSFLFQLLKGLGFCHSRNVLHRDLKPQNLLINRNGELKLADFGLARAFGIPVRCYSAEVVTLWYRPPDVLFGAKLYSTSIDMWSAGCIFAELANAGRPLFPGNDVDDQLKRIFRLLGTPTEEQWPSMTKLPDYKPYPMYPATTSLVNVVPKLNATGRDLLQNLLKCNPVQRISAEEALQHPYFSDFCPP
Cyclin-dependent kinase 1 (Homo sapiens), sequence (P06493 whole entry, looked up): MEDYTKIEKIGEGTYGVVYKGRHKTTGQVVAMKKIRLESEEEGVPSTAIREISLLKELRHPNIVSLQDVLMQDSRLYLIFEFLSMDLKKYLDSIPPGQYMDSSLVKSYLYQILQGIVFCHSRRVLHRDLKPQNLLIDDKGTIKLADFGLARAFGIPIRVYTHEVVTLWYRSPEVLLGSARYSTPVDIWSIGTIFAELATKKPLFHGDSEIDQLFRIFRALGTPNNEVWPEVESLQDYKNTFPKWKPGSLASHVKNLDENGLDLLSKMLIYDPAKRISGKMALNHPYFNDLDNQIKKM
Casein kinase I isoform gamma-3 (Homo sapiens), sequence (Q9Y6M4 whole entry, looked up, canonical isoform): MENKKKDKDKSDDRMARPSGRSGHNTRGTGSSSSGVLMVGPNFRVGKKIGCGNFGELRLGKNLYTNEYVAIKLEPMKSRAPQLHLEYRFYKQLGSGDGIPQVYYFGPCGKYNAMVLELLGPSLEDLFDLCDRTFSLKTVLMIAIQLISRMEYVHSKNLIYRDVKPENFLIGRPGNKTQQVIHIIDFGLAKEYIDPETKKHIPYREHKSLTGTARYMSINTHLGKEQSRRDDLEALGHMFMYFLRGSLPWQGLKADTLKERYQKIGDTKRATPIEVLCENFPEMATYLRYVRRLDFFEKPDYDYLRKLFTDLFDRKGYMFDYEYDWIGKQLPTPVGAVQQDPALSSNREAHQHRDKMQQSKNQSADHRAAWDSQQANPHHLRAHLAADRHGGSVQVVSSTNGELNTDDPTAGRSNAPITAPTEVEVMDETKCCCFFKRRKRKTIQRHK
Casein kinase I isoform gamma-2 (Homo sapiens), sequence (P78368 whole entry, looked up, canonical isoform): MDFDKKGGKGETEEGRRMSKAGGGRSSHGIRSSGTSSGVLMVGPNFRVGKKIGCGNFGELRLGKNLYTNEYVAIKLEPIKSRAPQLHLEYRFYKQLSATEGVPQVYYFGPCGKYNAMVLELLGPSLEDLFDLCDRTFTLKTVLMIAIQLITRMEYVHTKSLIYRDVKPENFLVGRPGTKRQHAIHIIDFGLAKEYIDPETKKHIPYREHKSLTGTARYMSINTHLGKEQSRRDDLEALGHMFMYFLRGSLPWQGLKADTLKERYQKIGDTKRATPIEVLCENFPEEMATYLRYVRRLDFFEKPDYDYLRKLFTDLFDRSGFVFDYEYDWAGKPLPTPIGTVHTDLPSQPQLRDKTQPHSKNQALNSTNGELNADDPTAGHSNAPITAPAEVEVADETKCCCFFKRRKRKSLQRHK
Dual specificity protein kinase CLK2 (Homo sapiens), sequence (P49760 whole entry, looked up): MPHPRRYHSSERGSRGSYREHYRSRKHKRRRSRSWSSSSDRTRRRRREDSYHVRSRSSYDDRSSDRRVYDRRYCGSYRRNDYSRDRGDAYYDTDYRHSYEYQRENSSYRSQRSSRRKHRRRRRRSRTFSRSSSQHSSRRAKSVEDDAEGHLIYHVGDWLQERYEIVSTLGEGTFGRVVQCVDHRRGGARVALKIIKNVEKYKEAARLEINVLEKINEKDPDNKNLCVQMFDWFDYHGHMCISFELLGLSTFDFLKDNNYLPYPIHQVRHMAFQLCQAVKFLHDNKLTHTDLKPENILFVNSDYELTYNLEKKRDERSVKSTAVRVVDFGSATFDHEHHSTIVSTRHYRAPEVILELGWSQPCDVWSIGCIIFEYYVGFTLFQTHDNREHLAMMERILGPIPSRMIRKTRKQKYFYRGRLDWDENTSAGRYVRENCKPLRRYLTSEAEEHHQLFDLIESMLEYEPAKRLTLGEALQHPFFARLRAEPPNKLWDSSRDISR
Cyclin-dependent kinase 4 (Homo sapiens), sequence (P11802 whole entry): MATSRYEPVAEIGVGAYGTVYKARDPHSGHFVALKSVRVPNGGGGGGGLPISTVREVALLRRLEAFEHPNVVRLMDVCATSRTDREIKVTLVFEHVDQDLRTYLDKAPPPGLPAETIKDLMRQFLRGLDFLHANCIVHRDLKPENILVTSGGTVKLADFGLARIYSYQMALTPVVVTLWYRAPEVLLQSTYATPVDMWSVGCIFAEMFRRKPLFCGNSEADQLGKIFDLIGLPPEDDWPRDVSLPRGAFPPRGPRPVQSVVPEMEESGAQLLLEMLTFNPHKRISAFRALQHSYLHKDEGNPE
Cyclin-dependent kinase 6 (Homo sapiens), sequence (Q00534 whole entry): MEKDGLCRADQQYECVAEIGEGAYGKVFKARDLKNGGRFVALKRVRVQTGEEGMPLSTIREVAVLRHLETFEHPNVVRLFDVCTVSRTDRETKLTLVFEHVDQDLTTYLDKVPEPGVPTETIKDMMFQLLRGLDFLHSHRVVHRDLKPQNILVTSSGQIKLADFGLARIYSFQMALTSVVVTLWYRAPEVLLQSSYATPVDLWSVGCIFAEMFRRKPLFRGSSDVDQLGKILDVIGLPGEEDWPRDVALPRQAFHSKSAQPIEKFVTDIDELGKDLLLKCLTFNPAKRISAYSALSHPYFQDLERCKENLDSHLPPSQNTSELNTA

Row | Structure (SMILES) | inhibition [1] [%] | inhibition [2] [%] | inhibition [3] [%] | inhibition [4] [%] | inhibition [5] [%] | inhibition [6] [%] | inhibition [7] [%] | inhibition [8] [%] | inhibition [9] [%] | inhibition [10] [%] | inhibition [11] [%] | inhibition [12] [%] | inhibition [13] [%] | inhibition [14] [%] | inhibition [15] [%] | inhibition [16] [%] | inhibition [17] [%] | inhibition [18] [%] | inhibition [19] [%] | inhibition [20] [%]
1 | C/C(Nc1ccc(S(N)(=O)=O)cc1)=C1/C(=O)Nc2ccccc21 | 18.7 | -1.23 | 19.1 | 0.68 | 14.5 | 7.75 | 56 | 8.8 | 48.1 | 9.17 | 50.1 | 3.5 | 32 | 8.67 | 44.7 | 37 | 74.7 | 0.33 | 2.45 | -0.03
2 | COc1cc2ncn(-c3cc(OCCc4ccccc4)c(C(N)=O)s3)c2cc1OC | 7.82 | 2.44 | 6.34 | 0.36 | 1.62 | 0.55 | 3.19 | 2.3 | 5.22 | 1.71 | 0.51 | 1.86 | 1.87 | 0.7 | 1.45 | -3.45 | 2.54 | 1.3 | 2.64 | 0.57
3 | COc1cc(C)c(N(C)C(=O)CN(C)C)cc1Nc1nc(Nc2cccc(F)c2C(N)=O)c2cc[nH]c2n1 | 10.4 | -0.15 | 26.6 | -4.66 | -4.18 | -3.41 | 1.23 | -2.41 | -2.88 | -0.03 | 0.55 | -3.32 | -2.23 | -3.87 | -4.34 | -3.28 | -2.66 | 2.65 | 12.6 | -5.35
4 | O=C(Nc1n[nH]c2cc(-c3ccccc3)ccc12)C1CC1 | 4.84 | 4.39 | 4.52 | 0.9 | 5.76 | 3.52 | 11.2 | 4.57 | 8.54 | 2.98 | 4.6 | 3.5 | 9.81 | 1.28 | 5.17 | 1.28 | 23.7 | 1.71 | 2.28 | 0.78
5 | Nc1nccc(-c2c(-c3ccc(F)cc3)ncn2C2CCC(O)CC2)n1 (stereo not given) | 3.41 | -1.07 | 10.8 | 0.17 | 5.68 | -0.46 | -4.73 | 0.06 | 1.24 | -1 | -0.81 | 0.24 | 1.17 | 0.55 | 1.98 | 1.41 | 1.1 | 1.54 | 0.55 | 1.02
6 | FC(F)(F)c1cccc(Nc2nccc(-c3cnn4nc(-c5ccccc5)ccc34)n2)c1 | 2.62 | 1.84 | 2.44 | 0.56 | 4.07 | 1.41 | 13.5 | 3.41 | 26.4 | -1.25 | 2.5 | 1.39 | 5.84 | 0.4 | 3.29 | 0.39 | 2.53 | 57.2 | 92.1 | 1.66
7 | CN(C)CCCNc1nccc(-c2c(-c3ccc(F)cc3)nn3cc(C(F)(F)F)ccc23)n1 | -1.02 | -3.53 | -1.67 | -1.9 | 1.74 | -2.76 | 3.18 | -2.39 | 1.3 | 0.59 | 1.62 | -2.82 | 1.54 | -1.32 | 1.69 | -1.2 | -0.54 | 1.26 | -0.07 | -2.82
8 | Cc1ccc(NC(=O)c2ccoc2)cc1-c1ccc(C(=O)NCC2CC2)cc1 | 3.57 | 2.63 | 2.71 | 1.06 | 1.75 | -0.08 | 1.04 | 0.91 | 3.1 | -0.03 | -5.1 | 0.87 | 2.89 | 0.24 | 1.07 | -5.62 | 0.19 | 0.43 | -2.64 | 0.53
9 | N#Cc1ccc(Oc2nccc(-c3c(-c4ccc(F)cc4)ncn3C3CCNCC3)n2)cc1 | 5.15 | 1.83 | 5.34 | 0.28 | 1.02 | 0.77 | 1.99 | 1.81 | 2.89 | -1.88 | -2.53 | 0.98 | 3.8 | 0.41 | 1.15 | 1.26 | -1.15 | 1 | -0.9 | 0.28
10 | Fc1ccc(-c2nc3n(c2-c2ccncc2)CCS3)cc1 | 4.78 | 0.7 | 8.82 | -2.26 | -3.55 | -1.04 | 1.08 | 0.41 | 0.29 | 4.27 | -2.73 | -1.97 | -0.8 | -2.49 | -2.61 | -7.51 | -1.4 | 1.78 | 0.05 | -1.51
11 | O=C(Nc1n[nH]c2nc(-c3ccco3)ccc12)C1CC1 | 1.22 | -1.28 | 0.46 | -0.24 | 2.61 | 3.24 | 6.79 | -0.16 | 3.89 | 0.19 | 4.64 | 1.89 | 2.71 | -0.11 | 1.68 | 3.9 | 8.22 | -0.38 | -0.4 | 0.26
12 | NC(=O)c1cc(-c2ccncc2)cc(-c2ccccc2)c1N | 4.95 | 4.56 | 4.47 | -0.45 | 1.56 | 2.79 | 5.38 | 4.07 | 3.97 | 4.6 | -0.18 | 2.8 | 2.69 | 0.58 | 0.44 | -1.43 | 2.3 | 1.45 | 1.33 | 1.22
13 | CN(C)c1ccc2c(c1)/C(=C/Nc1ccc(S(N)(=O)=O)cc1)C(=O)N2 | 1.27 | 0.48 | 0.92 | 6.23 | 33.9 | 21.8 | 82.6 | 16.3 | 54 | 5.6 | 38.9 | 11.3 | 43.5 | 16.2 | 57 | 4.7 | 48.2 | 1.72 | 11 | 0.66
